# TR SRC2 fluor cs: Total Fluorescence Counterscreen for Inhibitors of the Interaction of Thyroid Hormone Receptor and Steroid Receptor Coregulator 2; Potency, µM (titrated, usually from 106 µM), inactives show at the top dose fluorescence change, negative = quenching; TRb/SRC2 Texas Red total fluorescence interference; 280,000 compounds, 0.29% hits; AID 1479, 2009; active = well fitted curve in either direction with a large enough effect; inconclusive = small, poorly fitted or top-dose-only effect; note: potency is the fitted concentration of half-maximal effect; % is set by controls: 0 for no effect and ±100 for the full control effect
#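 Flags fluorescent or light-absorbing compounds by total fluorescence, S + 2P, at 555 nm excitation and 632 nm emission. Mixture: 20 nM Texas Red SRC2 peptide, 0.6 uM human TRb LBD, 1 uM T3, 5% DMSO; compound exposure 5 h at ambient temperature.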
# ERG Ets-DNA blk: qHTS for Small Molecule Inhibitors of the ERG Ets/DNA interaction | Transcriptional regulator ERG (Homo sapiens), P11308 | fluorescence polarization, His-ERG Ets domain / labelled DNA | 370,000 compounds, 0.028% hits | AID 624246, 2012 | Potency, µM (highest dose often 76.9 µM), for the others: at the highest dose FP activity, negative = inhibition, most hits filed as inhibitors; active = well fitted inhibition curve with a large enough effect in the polarisation, with a control signal flat; inconclusive = small, poorly fitted or top-dose-only effect, or effect the other way, or a change in a side signal; inactive = no such curve, though single readings can be large or run the other way; the % refers to the polarisation;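 note: polarization taken with two DNA probes labelled with fluorescein and Texas red; potency is the fitted concentration of half-maximal effect; % of control where 0% means no effect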
# Target sequence (P11308 whole entry, looked up, the tested form may be a part): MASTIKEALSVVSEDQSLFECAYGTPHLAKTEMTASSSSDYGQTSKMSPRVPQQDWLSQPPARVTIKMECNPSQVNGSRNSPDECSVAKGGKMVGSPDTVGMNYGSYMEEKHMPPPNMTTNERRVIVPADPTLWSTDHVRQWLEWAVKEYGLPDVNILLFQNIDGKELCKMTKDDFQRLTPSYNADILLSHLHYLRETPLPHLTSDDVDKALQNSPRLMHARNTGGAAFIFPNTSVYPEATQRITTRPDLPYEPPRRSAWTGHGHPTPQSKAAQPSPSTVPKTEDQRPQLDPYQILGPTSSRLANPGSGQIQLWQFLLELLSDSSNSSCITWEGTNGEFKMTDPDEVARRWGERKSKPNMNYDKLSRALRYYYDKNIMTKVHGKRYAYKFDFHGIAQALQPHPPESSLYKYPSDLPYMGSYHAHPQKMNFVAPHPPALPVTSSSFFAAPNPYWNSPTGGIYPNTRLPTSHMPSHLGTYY
#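 His-tagged ERG Ets domain (1 uM in the protein solution; 300mM KCl, 50mM Tris-HCl, 1mM EDTA, 1mM DTT, pH 7.5) received compound, then a probe mix of 5 nM fluorescein-DNA and 100nM Texas-615-DNA. Fluorescence polarization was read for both dyes.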
# TRb SRC2 PPI: qHTS for Inhibitors of the Interaction of Thyroid Hormone Receptor and Steroid Receptor Coregulator 2. TRbeta-SRC2 peptide binding, fluorescence polarization; receptor liganded with 1 µM T3. Potency, µM (titrated, usually from 106 µM), for inactives: top-dose activity change, negative = inhibition, usual class: inhibitors. 280,000 compounds, 0.065% hits. AID 1469, 2008;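 note: potency is the fitted concentration of half-maximal effect; plate controls were bound peptide for no effect and peptide without receptor for full effect; nearly all actives have a fitted effect of over 50% in size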
#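 Decrease in fluorescence polarization of 20 nM Texas Red SRC2 coactivator peptide flagged inhibition of its binding to 0.6 uM TRb LBD; 1 uM T3 included, incubation 5 hr, ex 555/em 632 nm.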
# a7 integrin act: qHTS for Activators of Integrin-Mediated Alleviation for Muscular Dystrophy; alpha7betagal myoblasts, beta-gal FDG fluorescence, 48 h; Potency, µM (titrated, usually from 38.3 µM), for inactives: top-dose activation, usual class: activators; 350,000 compounds, 0.064% hits;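 note: potency is the fitted concentration of half-maximal effect; 100% = response of the positive control SU9516; nearly all actives have a fitted effect of over 60% in size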
#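 alpha7betagal+/- myoblasts (passage 13, 250/well) treated 48 h at 37C with compounds at 1:260 dilution of DMSO stock. Lysed, then beta-galactosidase activity read as FDG fluorescence (ex 480/em 540) after 30 min, with pre-read for autofluorescence.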
# RGS12 GoLoco inh: qHTS Assay for Inhibitors of RGS12 GoLoco Motif Activity (Red Fluorophore) | Guanine nucleotide-binding protein G(i) subunit alpha-1 (Homo sapiens), P63096 | Gai1:RGS12 GoLoco peptide FP, rhodamine, 10 min | Potency, µM (highest dose often 61.6 µM), for the others: at the top dose activity, negative = inhibition, usual class: inhibitors | 230,000 compounds, 0.44% hits; active = well fitted inhibition curve with a large enough effect, not every such curve was filed as active; inactive = no such curve, though single readings can be large or run the other way; note: potency is the fitted concentration of half-maximal effect; % is set by controls: 0 for no effect and ±100 for the full control effect; nearly all actives have a fitted effect of over 30% in size
# CBFb-RUNX1 inh: qHTS Assay for Compounds Blocking the Interaction Between CBF-beta and RUNX1 for the Treatment of Acute Myeloid Leukemia. 230,000 tested, under 10 active. AID 1477, 2009. Potency, µM (top dose mostly 59.8 µM), for the others: at the top dose activity, negative = inhibition, most hits filed as inhibitors. AlphaScreen CBFb-His/RUNX1-biotin binding, biochemical; note: % of control where 0% means no effect
#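 Room-temperature protein-protein interaction test with 30 nM each of His-tagged CBF-beta and biotinylated RUNX1, 15 min with compound, then 90 min with nickel plus streptavidin beads. Signal read in AlphaScreen mode.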
# * marks the source's active call; other numbers are inactive results; ? = inconclusive; / = no result shown; ! = not active in a repeat; [ ] = another dose, or the depositor's remark. This is a sample that favours compounds with a hit; in the whole collection about 0.45% have one here. Unless noted, calls come from the whole dose curve; as a rule, active = well fitted curve in the direction sought with a large enough effect; inconclusive = small, poorly fitted or top-dose-only effect, or another doubt; inactive = no such curve, though single readings can be large; an effect the other way counts as inactive or inconclusive.
SMILES,TR SRC2 fluor cs,ERG Ets-DNA blk,TRb SRC2 PPI,a7 integrin act,RGS12 GoLoco inh,CBFb-RUNX1 inh
CC[n+]1ccc(/C=C/c2ccc(N(C)C)cc2)c2ccccc21,32µM*[fluorescent],135%,?,?,267%,-22%
Cc1c(C(=O)N2CCOCC2)c(S(=O)(=O)Nc2cccc(Br)c2)c(C)n1C,/,36%,/,?,/,/
C[C@@H]1C(=O)O[C@H]2C[C@@]34[C@H]5C[C@@H](C(C)(C)C)[C@]36[C@H](OC(=O)[C@H]6O)O[C@]4(C(=O)O5)[C@]21O,1%,/,-2%,/,/,4%
O=C(Cl)c1cc(Cl)cc(Cl)c1,-1%[201 µM],/,5%[201 µM],/,/,/
CN(C)S(=O)(=O)c1ccc(C(=O)Nc2ccc3c(c2)CCC3)cc1,/,9%,/,-17%,/,/
COc1ccc2c(c1)c(CC(=O)NCc1ccc3c(c1)OCO3)c(C)n2C(=O)c1ccc(Cl)cc1,2%,/,3%,/,-1%,-7%
O=C1C=C(O)c2cccc3cccc1c23,/,-1%,/,-36%,/,/
COCCCNC(=O)c1ccccc1Oc1ccccc1,1%,9%,-2%,-17%,9%,5%
Cc1ccc2c(CN(C)Cc3ccccc3)cc(=O)oc2c1C,/,35µM*,/,-36%,/,/
Cc1ccc(N=Nc2[nH]c3ccccc3c2O)cc1,-5%,-2%,-5%,0%,13µM*,-19%
Cc1ccc(NC(=O)Cc2coc3ccc(C(C)C)cc23)cc1Cl,0.16µM*[quencher],6%,-28%[53 µM],/,/,/
C/C(=N\NC(=O)c1cc2ccccc2cc1O)c1cc2ccccc2o1,40µM*[quencher],18%,?,-23%,25µM*,-1%
Cc1ccc(-c2noc(CSc3nnc(C)n3-c3ccc(C)cc3)n2)cc1,0.11µM*[quencher],-2%,-25%[53 µM],/,/,/
CNc1nnc(SCC(=O)c2cc(C)n(C3CC3)c2C)s1,/,-5%,/,13µM*,/,/
Cc1cc(Cl)ccc1Nc1ncccc1C(N)=O,1%,7%,-1%,-8%,-7%,0%
CCC(=O)Nc1cccc(C(=O)OCc2cccc([N+](=O)[O-])c2)c1,2%,7.1µM*,0%,-7%,-1%,-4%
CCCCc1nc2c(c3c1C[C@H](C)OC3)CN(C(=O)c1cccnc1)CC2,-6%[11.2 µM],/,1%[11.2 µM],/,-2%[14.2 µM],6%[13.1 µM]
CN(C)c1ccc(N2CN=C3SCC(=O)N3C2)cc1,?,6%,16µM*,-59%,-1%,?
CCCCCCCOC(=O)c1ccccc1C(=O)OCCCCCCC,-6%[201 µM],/,2%[201 µM],/,/,/
COc1ccc(CNC(=O)CN2C(=O)c3cccnc3Oc3ccc(C)cc32)cc1,20µM*[quencher],3%,-22%,/,/,/
COc1ccc(NC(=O)CSc2cc(-c3ccccc3)nc(C)n2)cc1,8.9µM*[quencher],4%,-26%,/,/,/
CN(C)/C=N/c1nccc(-c2cccs2)n1,1%,9%,-7%,8.9µM*,0%,-10%
CC(=O)C1(O)Cc2c(O)c3c(c(O)c2C(OC2CC(N)C(O)C(C)O2)C1)C(=O)c1c(O)cccc1C3=O (configuration not stated),45µM*[fluorescent],/,25µM*,/,/,/
O=C(COC(=O)c1cc([N+](=O)[O-])ccc1NCCO)c1ccccc1,100µM*[quencher],-14%,-7%,-8%,-2%,0%
Fc1cccc2sc(Nc3nc4cc5c(cc4s3)OCO5)nc12,-3%,-6%,-2%,-20%,-2%,1%
SMILES,TR SRC2 fluor cs,ERG Ets-DNA blk,TRb SRC2 PPI,a7 integrin act,RGS12 GoLoco inh,CBFb-RUNX1 inh
CN(C=O)c1cc([N+](=O)[O-])ccc1OCc1ccccc1,/,-7%,/,19%,/,/
CCN(CC)S(=O)(=O)c1nnc(NC(=O)COc2cccc(C)c2)s1,3.2µM*[quencher],-1%,-10%,/,/,/
CCOC(=O)c1cn(CC)c2ccc(S(=O)(=O)N3CC(C)CC(C)C3)cc2c1=O (configuration not stated),45µM*[fluorescent],-7%,?,-11%,13%,-4%
CCCCCCCCCCCO,-2%[201 µM],/,0%[201 µM],/,/,/
Cc1ccc(CNc2nc3nc(C)c(Cl)c(C)n3n2)cc1,8%,-2%,-6%,/,/,/
CSCC[C@H](NC(=O)[C@H](Cc1ccccc1)NC(=O)[C@H](Cc1cnc[nH]1)NC(=O)CNC(=O)[C@@H](NC(=O)[C@H](C)NC(=O)[C@H](Cc1c[nH]c2ccccc12)NC(=O)[C@H](CCC(N)=O)NC(=O)[C@@H]1CCCN1C(=O)[C@@H](NC(=O)[C@@H]1CCC(=O)N1)C(C)C)C(C)C)C(N)=O,-4%,/,1%,/,/,9%
O=C1C(SCCO)=C(SCCO)C(=O)c2ccccc21,14µM*![quencher],13µM*,?,/,3.5µM*!,-2%
CCCN1C(=O)C2(c3ccccc31)c1c(oc3ccccc3c1=O)C(=O)N2CCCOC(C)C (configuration not stated),-40%,3%,-9%,/,/,/
CC[N+]1=C(C)C(C)(C)c2cc(C)ccc21,40µM*[fluorescent],114%,?,?,-39%,?
COC(=O)c1cc2oc3ccccc3c2n1Cc1nc(-c2ccccc2C)oc1C,20µM*[quencher],-1%,-11%,/,/,/
CN1CC[n+]2c(CN3C(=O)c4ccccc4C3=O)csc21,-4%,3%,0%,38%,18µM*,4%
Cc1cc(C)c2c(=O)n(CC(=O)N3CCC(Cc4ccccc4)CC3)sc2n1,-1%,/,1%,/,-3%,0%
COc1cccc(NC(=S)NCc2ccc3c(c2)cc(C)n3C)c1,1%,?,1%,14%,0%,?
CCCn1c(-c2cc(OC)c(OC)c(OC)c2)nc2c1c(=O)[nH]c(=O)n2Cc1ccccc1,/,-3%,/,13µM*,/,/
Cn1ccc(C(=O)Nc2cccnc2Cl)n1,/,2%,/,10µM*,/,/
CC(=O)N1c2ccc(S(=O)(=O)NCCC(=O)Nc3ccc(Cl)cc3)cc2CC1C (configuration not stated),/,/,/,13%,/,/
O=C(O)C1=CC(=C(c2ccc(O)c(C(=O)O)c2)c2ccc(O)c(C(=O)O)c2)C=CC1=O,?,/,?,/,2.8µM*,/
Cc1snc(SCC(=O)c2ccc(F)cc2)c1C#N,-1%,-8%,0%,-2%,12%,-5%
CC1CCN(c2ccc(-c3cccc(NS(=O)(=O)c4ccc(F)cc4F)c3)nn2)CC1,8.9µM*[quencher],0%,-19%,/,/,/
C/C(=N/NC(=O)c1cc2ccccc2cc1O)C1C(=O)c2ccccc2C1=O,40µM*[quencher],3%,20%,8%,12%,?
Cc1ccccc1N=C/C=C1\N(C)c2ccccc2C1(C)C,45µM*[fluorescent],?,?,0%,209%,/
CC(=O)c1cccc(NC(=O)C(=O)Nc2cccc3ccccc23)c1,1%,9%,9%,8.9µM*,-4%,1%
N#C/C(=C\c1ccc(Cl)cc1)c1nc(-c2cc3c(ccc4ccccc43)oc2=O)cs1,-11%,-6%,-3%,/,/,/
c1cc(C2OCCN2CC2COC3(CCCC3)O2)ccn1 (configuration not stated),1%,6%,-6%,24%,3%,7%
CCOc1ccc(-c2ccc(/C=C3/C(=N)N4C=CSC4=NC3=O)o2)c([N+](=O)[O-])c1,-20%,17%,1%,-19%,126%,-8%

# Screening results as filed in PubChem BioAssay.
